# Reference: the supplement of paper PMC3334620
# In all, about 33,000 sequences were measured (“E-score (-0.5 to 0.5)”: median about -0.0034, highest 2% from about 0.25 on). For the sample, the highest values were picked, then their nearest neighbours and some sequences at random.
# Target: T1, Yap3 (UniProt P38749)
# T1 sequence: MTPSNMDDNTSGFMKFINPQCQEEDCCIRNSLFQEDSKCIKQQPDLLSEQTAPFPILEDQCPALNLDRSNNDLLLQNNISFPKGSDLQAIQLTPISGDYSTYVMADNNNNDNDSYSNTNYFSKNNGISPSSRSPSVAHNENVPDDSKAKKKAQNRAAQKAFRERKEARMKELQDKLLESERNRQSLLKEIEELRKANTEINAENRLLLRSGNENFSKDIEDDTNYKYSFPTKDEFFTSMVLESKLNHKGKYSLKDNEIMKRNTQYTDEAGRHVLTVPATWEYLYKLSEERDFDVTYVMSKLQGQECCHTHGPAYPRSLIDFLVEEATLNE
# Experiment: PBM E-score (8-mer binding enrichment) (E-score (-0.5 to 0.5)); higher = stronger / more preferred TF binding
# Conditions: protein concentration: 100 nM; construct: GST-full length
# Description: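 Universal 'all 10-mer' protein binding microarrays (Agilent AMADID 015681) probed with GST-tagged S. cerevisiae TFs (full-length or DBD) made by in vitro transcription/translation (PURExpress), about 100-200 nM. Bound TF was detected with fluorescent anti-GST. Each ungapped 8-mer (which stands for itself and its reverse complement) is scored by the PBM enrichment score (E-score), a modified Wilcoxon-Mann-Whitney statistic from -0.5 to +0.5, computed with the Universal PBM Analysis Suite. Scale: above 0.35 generally sequence-specific binding.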
row,Sequence,PBM E-score
1,AAAAAAAC,0.151
2,AACGCGAG,0.126
3,ACTTATGC,0.0843
4,AAGAGCCG,-0.0966
5,CAACCGCA,0.00088
6,AAGGCTTA,0.0457
7,AAAGATCC,-0.0985
8,CTCGTAAC,0.177
9,GCATTTTA,0.227
10,AATAAGAA,0.269
11,ATATGGAG,0.264
12,GAATTTCC,0.277
13,AAGAATAT,0.0717
14,TACGCTGA,0.156
15,AACAACAC,0.303
16,ATCATTAA,0.207
17,AGGCCACA,-0.191
18,TGTAGAAA,0.0253
19,CAAAGTGA,0.0818
20,ATTTGTAG,0.117
21,CCATAATA,0.214
22,ATGATTTA,0.202
23,AGGTATAA,0.0868
24,GGGTAAAC,0.0445
25,ACTATATA,0.328

row,Sequence,PBM E-score
1,AATACACT,0.259
2,GTACTAAA,0.21
3,TGCAATAA,0.272
4,CCCATTAA,-0.108
5,ATCCAGTG,0.0972
6,CGCGTCGA,0.0342
7,TCGCGTAA,0.302
8,ACTGTAAA,0.257
9,AAGCTAAC,0.0596
10,AGAATAAT,0.24
11,ACCAAAAA,0.277
12,CCTAATTA,0.136
13,AAATATAT,0.285
14,TATTAGAA,0.287
15,GTGTAGTA,0.0243
16,CGTCTGAA,-0.104
17,CAAGCAAA,0.00556
18,CCAAATTA,0.192
19,TCGAAGAA,-0.0713
20,GAATGGAA,0.131
21,ATTACTTA,0.257
22,GATTTTCA,0.175
23,GTTACTCA,0.161
24,CAAACTAA,0.25
25,GTATAACA,0.133

row,Sequence,PBM E-score
1,CGAGCCAC,-0.228
2,TGCGACAA,-0.00108
3,GGATACGA,0.0439
4,ATTTTCAG,0.286
5,GAAGACCA,-0.105
6,GTCAGCCA,-0.0924
7,CTCATTCC,0.139
8,TATTCACA,0.27
9,CAAGGTAG,-0.142
10,ATATAGTA,0.264
11,ATTACGTC,0.33
12,AGAGGTAT,0.256
13,CACATAAC,-0.0392
14,AATTATGA,0.278
15,GAACTGTA,0.208
16,AAGTCATC,-0.0947
17,TGAGCTCA,0.0969
18,AAATAAGT,0.145
19,CTTTGTCA,0.15
20,ACAAAAAT,0.298
21,CTAAAATA,0.148
22,CATTAGTA,0.289
23,CTTATCTC,0.0941
24,CACGGATG,-0.164
25,ATCAATTG,0.159

row,Sequence,PBM E-score
1,AAACAGCG,0.2
2,AACGATAC,0.0446
3,AAATAAAA,0.224
4,AAACGGAG,0.0915
5,GTATTTTA,0.0831
6,GTTAGTTA,0.169
7,AATTATAC,0.26
8,AAAATGAT,0.265
9,ACAAGTAA,0.0548
10,ACCAGTTG,0.0294
11,AAAAACTA,0.256
12,TTAAACAA,-0.026
13,ATTACGGC,0.241
14,CCTCAAGG,-0.145
15,ATCGGGCG,-0.21
16,CTTATGAA,0.0398
17,ATGACAAA,0.307
18,CGTGGTCA,-0.112
19,GGAAAACC,-0.11
20,CCATCTTA,0.00932
21,CGTTTATA,0.28
22,ACAATCCA,0.287
23,GATTAAGA,0.193
24,GTGCCGCA,-0.0486
25,CTTTTGCA,0.227

row,Sequence,PBM E-score
1,AGAAGTCG,0.0232
2,AAGTAACC,0.0184
3,AACGCGCA,0.103
4,CTCCAGGC,-0.0968
5,GAGACGGC,-0.138
6,CATCGCTA,0.0613
7,CCCTTTTC,-0.00476
8,AAAAGTGA,0.132
9,AAAAATAG,0.225
10,CCATGAGG,-0.0244
11,ACACCACC,-0.209
12,AGTCCTAC,-0.125
13,AAAATTAA,0.138
14,ATTATCGC,0.304
15,CTATATCA,0.264
16,GATTTCCC,0.124
17,GACTTTGA,0.00307
18,CAATATTA,0.226
19,CTATATTC,0.151
20,CATGTAAG,0.155
21,CGTAAATA,0.262
22,CTCTATTA,0.0839
23,ATTTTCCC,0.0787
24,CAAGAAAC,0.197
25,AATTTACA,0.155

row,Sequence,PBM E-score
1,AATATCAT,0.277
2,AATAATGT,0.233
3,AACGGCGG,-0.208
4,AGATCTAT,-0.115
5,GCATTACA,0.1
6,ACCTAGAC,-0.229
7,TTATAAAA,0.256
8,ACGGCGCA,0.0681
9,AGTAGAAG,0.0935
10,ATTAATCG,0.191
11,GATTTCGA,0.12
12,CCAGTCTC,-0.22
13,GATGCGAA,0.057
14,AGTTAGTA,0.195
15,TTGGCCAA,-0.0814
16,GCCAATCA,-0.169
17,AAGTATAT,0.135
18,AGAATGCG,0.0426
19,CATCAACA,0.255
20,AAATGATA,0.275
21,AAATATAC,0.19
22,TATTAAAA,0.217
23,CACTGGAC,-0.0821
24,GGAGATAA,0.107
25,TACTAATA,0.267

row,Sequence,PBM E-score
1,GATAATTA,0.251
2,TAAAATCA,0.142
3,GGCTTGAA,0.0362
4,ATAAGTCC,0.0332
5,CCAAAGAA,0.124
6,GAAGTCGA,0.0787
7,GACTGTCC,-0.203
8,CGATATCC,0.146
9,ATGCATTA,0.333
10,AATAAAAG,0.0973
11,AAAACTAG,0.021
12,GCATTGTA,-0.0355
13,CACTCGAC,-0.0984
14,CGGAAATA,0.289
15,CATAACAA,0.18
16,ATAATCAA,0.139
17,CTTTAGTA,0.0328
18,AATTATGT,0.164
19,CCTCGCAC,-0.133
20,GCTCGCGA,0.109
21,AAGGTAAC,0.121
22,CACGCCTA,-0.1
